Bioassay records deposited in PubChem BioAssay by The Scripps Research Institute Molecular Screening Center.
GPR151 ag: activators of human GPR151; Q8TDV0; PathHunter beta-arrestin GPR151 cells, luminescence; activation, % at 11.2 µM; hit rate 1% among 650,000; AID 1508602; in the data active means activation above about 4.9%;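 further: 0% = median of compound wells and 100% = cells with positive control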
MITF primary: human MITF inhibition, primary screen; O75030; AID 1259374; hit rate 0.91% among 650,000; AlphaScreen MITF homodimerization, bead proximity signal; inhibition, % at 2.6 µM; in the data active means inhibition above about 50%;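 further: 0% = vehicle wells with protein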
Target sequence (O75030 whole entry, looked up): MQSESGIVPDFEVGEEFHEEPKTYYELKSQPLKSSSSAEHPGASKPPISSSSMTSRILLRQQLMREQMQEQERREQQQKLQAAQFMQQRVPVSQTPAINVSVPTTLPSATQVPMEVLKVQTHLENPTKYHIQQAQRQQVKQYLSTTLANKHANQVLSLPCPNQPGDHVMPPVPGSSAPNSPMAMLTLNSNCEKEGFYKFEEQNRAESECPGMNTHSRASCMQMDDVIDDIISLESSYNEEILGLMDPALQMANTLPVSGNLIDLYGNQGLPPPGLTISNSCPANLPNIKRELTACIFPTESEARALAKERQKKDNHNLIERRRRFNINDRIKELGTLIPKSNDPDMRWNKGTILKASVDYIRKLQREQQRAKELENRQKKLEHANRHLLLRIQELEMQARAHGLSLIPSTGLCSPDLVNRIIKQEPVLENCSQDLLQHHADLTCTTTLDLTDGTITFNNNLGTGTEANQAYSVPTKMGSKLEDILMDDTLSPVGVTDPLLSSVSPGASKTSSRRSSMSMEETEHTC
FBW7 activator: human FBW7 E3 ligase activation, primary screen; hit rate 0.13% among 650,000; normalized activity (activation), % at 26.1 µM; AlphaScreen FBW7–phospho-cyclin E peptide binding, activator screen; Q969H0; in the data active means normalized activity above about 1.9%;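 further: purified mutant Fbw7 with reduced substrate affinity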
TEAD-YAP block: TEAD-YAP interaction inhibition; HEK-TIYL cells, TEAD-Gal4/YAP UAS-luciferase luminescence; inhibition, % at 9.12 µM; hit rate 1.4% among 640,000; AID 1259422; in the data active means inhibition above about 32%;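 further: 0% = median of test compound wells and 100% = reference inhibitor wells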
An asterisk follows results filed as active. An excerpt weighted towards active compounds, which were near 3.5% of everything screened.

SMILES | GPR151 ag | MITF primary | FBW7 activator | TEAD-YAP block
CCCCNS(=O)(=O)c1ccc2nc(SCC(C)=O)[nH]c2c1 | 5 | -12 | 0 | 34*
Cc1cccc(NC(=O)NCC2CC(=O)N(c3ccccc3)C2)c1 (centres undefined) | 3 | 0 | 0 | 4
O=C(c1cccc2ccccc12)N1CCN2C(=O)[C@@H]3CSCN3C(=O)[C@H]2C1 | 0 | 19 | 0 | 4
COc1cc(Nc2nc(Nc3cnccn3)nc3c2ncn3C(C)C)cc(OC)c1OC | 2 | 5 | 0 | 47*
Cc1ccc(C(=O)NCc2ccccc2)cc1I | 0 | 1 | 0 | -3
O=C(Nc1cc([N+](=O)[O-])ccc1C(=O)O)c1cccs1 | 0 | 7 | 1 | 4
CCc1c(-c2ccccc2)n(CCO)c2nc3c(c(=O)n(C)c(=O)n3C)n12 | 2 | 18 | 0 | 64*
c1ccc(N2CCN(c3cc(-c4cccnc4)nc(-c4ccncc4)n3)CC2)nc1 | 0 | -59 | 0 | 2
Cc1ccc2nc(-c3ccc(O)cc3)sc2c1 | -7 | 9 | 0 | 98*
CCN(CC)CCNC(=O)CCNC(=O)c1ccc(Br)o1 | 0 | 3 | 0 | 1
Cc1ccc(C)c(N2CCN(C(=O)C34CC5CC(C3)CC(n3nnc(C)n3)(C5)C4)CC2)c1 | -1 | 24 | 1 | 37*
O=C(Nc1ccc(Oc2ccccc2)cc1)c1ccc2c(=O)n(-c3ccc(F)c(Cl)c3)c(=S)[nH]c2c1 | -1 | 2 | 0 | -36
O=C(/C=C/Nc1ccccc1I)c1ccccc1 | -5 | -1 | 0 | 91*
CC1=C/C(=N\S(=O)(=O)c2ccccc2)C(C)=CC1=O | -1 | -13 | 0 | 4
Nc1cccc(-c2cccc(C(=O)NCCCN3CCCC3=O)c2)c1 | 0 | 0 | 0 | 41*
Nc1sc2ccccc2[n+]1CC(=O)c1ccccc1 | -9 | 25 | 2.4* | 75*
Cc1cc(C(=O)COC(=O)c2cccnc2Cl)c(C)n1Cc1cccs1 | 0 | 5 | 0 | 47*
COc1ccc(/C=N/NC(=O)c2cc(-c3ccc(F)cc3)n[nH]2)cc1 | 1 | 5 | 0 | 7
CCOc1cc(C2CC(=O)Nc3ccc4ccccc4c32)cc(Br)c1O (centres undefined) | 1 | 2 | 0 | 36*
Cc1ccc(NC(=S)N(Cc2ccccc2)Cc2cccs2)cc1 | 2 | 13 | 0 | -10
CC(=O)Nc1ccc(Nc2nc(-c3c(C)nc4sccn34)cs2)cc1 | 1 | 8 | 0 | 48*
CCOc1ccccc1C(=O)Nc1cccc(Cl)c1 | 3 | 9 | 0 | 0
COCCn1c(C)cc(C(=O)COC(=O)c2ccc[nH]c2=O)c1C | 0 | 2 | 0 | 62*
Cc1ccc(CC(=O)N2CC(=O)Nc3ccccc32)c(C)c1 | -1 | -12 | 0 | 34*
CC(=O)c1cccc(-c2nc(NCCCN3CCCC3=O)c3ncn(-c4ccsc4)c3n2)c1 | 1 | -10 | 1 | 58*
SMILES | GPR151 ag | MITF primary | FBW7 activator | TEAD-YAP block
CCOC(=O)/C(C(N)=O)=C(\O)C(=O)/C=C(\O)c1ccc(C)cc1 | 1 | 0 | 0 | -5
CCOC(=O)CN(C)Cc1ccc(OC)cc1OC | 0 | -1 | 0 | -9
COc1cccc(N2CCN(c3c4c(nc5nncn35)CCC4)CC2)c1 | -2 | 7 | 0 | 37*
O=C(Nc1nnc(-c2ccco2)o1)c1ccc(-c2ccccc2)cc1 | 0 | 8 | 0 | -3
COC(=O)c1c(NC(=O)C2CC2)sc2c1CCN(C(C)=O)C2 | -1 | 2 | 0 | 12
Oc1c(C(c2ccccn2)N2CCCC2)cc(Cl)c2cccnc12 (centres undefined) | -1 | 79* | 0 | 29
O=C(O)Cn1cnc2sc3c(c2c1=O)CCC3 | -1 | 30 | -1 | 1
CN1CCN(c2ccc(-c3nc(NCCOc4ccccc4)c4ncn(-c5ccsc5)c4n3)cc2)CC1 | 0 | 6 | 0 | 11
O=C(c1cnn2c1NC(c1ccco1)CC2C(F)(F)F)N1CCN(Cc2ccccc2)CC1 (centres undefined) | -1 | 28 | 0 | 45*
CN1CCN(c2ccc(-c3cccc(C(=O)NCc4nc5ccccc5[nH]4)c3)cc2)CC1 | 3 | 3 | 0 | 68*
CCCCC(=O)Nc1ccc(C(=O)OC)cc1 | 0 | 0 | 0 | -22
CCOC(=O)c1c(NC(=O)c2ccc([N+](=O)[O-])cc2)sc(C(N)=O)c1C | 0 | 10 | 0 | 1
O=C1NCCN(Cc2ccc(F)cc2)C1CC(=O)N1CCN(C2CCCCC2)CC1 (centres undefined) | 1 | 3 | 0 | -3
Oc1ccc(/C=C/c2nc3ccccc3s2)cc1 | -10 | 13 | 0 | 73*
Cc1ccc(C(=O)NCCn2cc(SCC(=O)NCC3CCCO3)c3ccccc32)cc1C (centres undefined) | 1 | 4 | 0 | 33*
O=C(c1ccccc1)n1c(=S)nc2ccccn21 | -2 | 14 | 0 | 40*
CN(C)S(=O)(=O)N=C1C=CC(=NS(=O)(=O)N(C)C)C=C1 | 0 | 55* | 0 | 4
CCOC(=O)c1oc2cc(O)c(CC)cc2c(=O)c1-c1ccc2c(c1)OCO2 | 0 | 3 | 0 | -3
COCCNc1ccnc2c(-c3ccccc3Cl)cnn12 | 1 | 0 | 0 | 58*
CC(C)Oc1ccc(C(=O)Nc2nc3ccccc3s2)cc1 | -6 | 1 | 0 | 73*
C=CCNC(=S)N/N=C(\C)c1ccccn1 | -3 | 60* | -1 | 89*
C=C(C)CNc1nc2nonc2nc1NC1CC1 | 1 | -3 | 0 | -5
C=CCc1cccc(/C=N/NC(=O)c2cccnc2)c1O | 1 | 11 | -1 | 14
O=C(c1ccc([N+](=O)[O-])o1)N1CCCc2ccccc21 | -1 | 13 | 0 | 14
CC(C)OCCCNC(=O)c1cc(-c2cccs2)nc2ccccc12 | 0 | -1 | 0 | 36*
SMILES | GPR151 ag | MITF primary | FBW7 activator | TEAD-YAP block
COc1ccc(C2CC(=O)C3=C(C2)NC(C)=C(C(=O)OC2CCCCC2)C3c2cccc([N+](=O)[O-])c2)cc1OC (centres undefined) | -1 | 11 | 0 | 35*
COc1cc(OC)cc(C(=O)N2CCN(Cc3ccc(C)cc3)CC2)c1 | 0 | 47 | 0 | 0
O=c1[nH]nc(NCc2nc3ncccc3[nH]2)c2ccccc12 | 1 | 16 | 0 | 9
COc1ccc(Cl)cc1NC(=O)CCc1c(C)nc2nc(CN)nn2c1C | 5 | -3 | 0 | -2
CC(=O)Nc1ccc(NC(=O)c2ccc(S(=O)(=O)N3CCCC3)cc2)cc1 | 0 | 4 | 0 | 2
COc1ccc(C(=O)Nc2sc3c(c2C#N)CCC(C)C3)cc1 (centres undefined) | 0 | 1 | 0 | -3
Oc1ccc(-c2cnc3ccc(NCc4cccs4)nn23)cc1 | 3 | -12 | 0 | 62*
COc1ccc(OC)c(CN2CCN(c3ccccn3)CC2)c1 | -1 | 47 | 0 | -5
COCCn1c(C)cc(C(=O)CSc2nc(C)c(C)c(C)n2)c1C | 1 | 6 | 0 | -5
